Screening data: PubChem, National Center for Advancing Translational Sciences (NCATS)
Vaccinia Venus – qHTS for Stage-Specific Inhibitors of Vaccinia Orthopoxvirus: Venus Reporter Primary qHTS. Potency, µM (highest dose often 36.5 µM), inactives show at the top dose activity change, negative = inhibition, actives largely listed as inhibitors. AID 720580, 2013. Vaccinia virus Venus reporter expression, fluorescence. actives 0.46% (n = 330,000); calls by dose curve; tested in A549 cells; further: potency means the concentration at half of the fitted maximal effect; nearly all actives have a fitted effect of over 30% in size
HCV inh – qHTS Assay for Inhibitors of Hepatitis C Virus (HCV). Huh7.5.1 HCVcc-Cre infection, luciferase reporter, 44 h. Potency, µM (top dose mostly 41.8 µM), for inactives: at the top dose activity change, negative = inhibition, actives largely listed as inhibitors. actives 3.4% (n = 340,000); active means well fitted inhibition curve with a large enough effect; inconclusive means small, poorly fitted or top-dose-only effect, or another doubt; inactive means no such curve, though single readings can be large or run the other way; further: potency means the concentration at half of the fitted maximal effect
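After 44 h co-culture of compound, cells and HCVcc-Cre (~0.5 moi), substrate is added for 15 min at room temperature and luciferase measured over 15 sec. Cells were seeded at 1,000/well and pre-cultured 4 h.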
Vaccinia mCherry – qHTS for Stage-Specific Inhibitors of Vaccinia Orthopoxvirus: mCherry Reporter Primary qHTS; actives 0.63% (n = 310,000); Vaccinia virus mCherry reporter infection, fluorescence; AID 720579, 2013; Potency, µM (highest dose often 36.5 µM), for inactives: at the top dose activity change, negative = inhibition, usual class: inhibitors; calls by dose curve; tested in A549 cells; further: potency means the concentration at half of the fitted maximal effect; nearly all actives have a fitted effect of over 35% in size
HCMV inh – qHTS Assay for inhibitors of the human cytomegalovirus (HCMV); HFF cells, HCMV-luciferase reporter, 72 h; stronger effect = lower value; activity change, negative = inhibition, % at 57.5 µM; actives 4.5% (n = 410,000); AID 1259415, 2018; in the data active means activity change below about -60%; inconclusive means no clear call, values can overlap the other calls; inactive means above about -39%
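Steps: HFFs plated, 16 h 37C; compounds added; HCMV-luciferase added to MOI 1 PFU/cell; 72 h 37C; OneGlo reagent, 5 min room temperature; luminescence read, normalized to controls.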
FMDV antiviral – High Throughput Screening for Foot and Mouth Disease Virus Antivirals; actives 1.2% (n = 410,000); Potency, µM (titrated, usually from 57.9 µM), for the others: at the highest dose activity change, negative = inhibition, usual class: inhibitors; FMDV antiviral cell-based qHTS; calls by dose curve; tested in HEK293T cells; further: read-out not given here; potency means the concentration at half of the fitted maximal effect; nearly all actives have a fitted effect of over 45% in size
Starred values were filed as active, the others as inactive; i = inactive; ? = inconclusive; . = no result given; [ ] = another dose, or the depositor's remark. Shown are actives, neighbours in structure and some others; about 7.3% of the full set was active somewhere. On the % scale 0 is the no-effect control and ±100 the full control effect.

SMILES	Vaccinia Venus	HCV inh	Vaccinia mCherry	HCMV inh	FMDV antiviral
O=C(c1cccnc1)C1CCCN(Cc2ccc3c(c2)CN(C(=O)c2cccc(Cl)c2)CCO3)C1 (configuration not stated)	-16%	.	-14%	.	-27%
Cc1ccc(NS(=O)(=O)c2ccc(-c3cnc(C4CC4)o3)cc2)cc1	.	?	.	-29	14%
O=C(Nc1nccs1)C1CC(=O)N(c2ccc(F)cc2)C1 (configuration not stated)	6%	13%	-2%	17	3%
N#Cc1nc(N2CCCC2)nc(N2CCCC2)n1	?	7.1µM*	?	?	?
CCN(CC)c1nc(NC2CCN(C)CC2)c2cc(OC)c(OC)cc2n1	?	.	-36%	.	.
Clc1ccc(CN=C(Nc2ccccc2)NC2CCCCC2)cc1	-23%	?	-21%	-77*	-24%
O=C(c1ccc2c(c1)N(Cc1cccc(F)c1)C(=O)c1ccccc1S2)N1CCC2(CC1)OCCO2	-1%	.	-2%	22	-2%
O=C(CSc1nccn1Cc1ccc(Cl)cc1)NC1CCCC1	-14%	.	i	-63*	-26%
Clc1cccc(-c2nnc(SCc3nc4ccccc4[nH]3)n2Cc2ccco2)c1	.	-27%	.	?	-23%
c1ccc(N2CCN(c3nc4cc5c(cc4s3)OCO5)CC2)cc1	-20%	-26%	i	-20	7%
COc1ccc(OCC(=O)Nc2ccc3c(c2)nc(CCN2CCN(c4ccccn4)CC2)n3C)cc1	-27%	.	i	?	?
CC(=O)N1c2ccc(Cl)cc2C2OCCC2C1c1ccco1 (configuration not stated)	-15%	10%	-3%	-66*	-26%
Cc1ccc(C(=O)Nc2ccccc2N2CCCCC2)o1	.	?	.	-61*	?
COC(=O)c1c(NC(=O)C(=O)NCCCN2CCOCC2)sc2c1CCCC2	.	22µM*	.	12	-32%
COc1cc(-c2csc(N3CCOCC3)n2)cc(OC)c1OC	-9%	-9%	.	137	-12%
CC(C)NC(=O)c1csc(C(O)c2cccc(N(C)C)c2)n1 (configuration not stated)	.	.	.	-75*	.
CCOC(=O)C1CCCN(Cc2c(F)cccc2Cl)C1 (configuration not stated)	.	24%	.	-75*	-8%
CC(=O)Nc1ccc(N(C(=O)c2ccco2)C(C(=O)NC2CCCCC2)c2ccccc2)cc1 (configuration not stated)	-14%	2%	i	-64*	41%
CCCN1CCc2c(sc(NC(=O)CCS(=O)(=O)c3ccccc3)c2C(=O)OC)C1	-28%	3%	?	-9	-11%
CC(=O)Nc1sc2c(c1-c1nc3ccccc3s1)CCN(C(C)C)C2	10µM*	8.9µM*	13µM*	.	-10%
COc1cc(C(=O)/C=C/c2cccnc2)c([N+](=O)[O-])cc1OC	11µM*	?	13µM*	-100*	14µM*
COc1ccccc1-c1cc(NC=O)c2ncc(-c3cccc(C(=O)N(C)C)c3)n2c1	?	.	?	36	?
O=C(NN=C(c1ccccc1)c1ccccn1)c1ccccc1	?	2.5µM*	2µM*	-98*	-14%
Cc1ccc(C(=O)NCCc2cccs2)cc1	.	-21%	.	-61*	-71%
Cc1ccc(C(C)C)c(OCC(O)CN2CCN(c3ccccc3F)CC2)c1 (configuration not stated)	-22%	.	-19%	?	-25%
SMILES	Vaccinia Venus	HCV inh	Vaccinia mCherry	HCMV inh	FMDV antiviral
COc1ccc(C)cc1-n1cnc2cc(C(=O)NC3CCCCCC3)ccc21	-5%	.	-7%	?	0%
CC[C@H](CO)Oc1cc(NCc2cccc(N)c2)c2ncn(C(C)C)c2c1	-19%	.	-5%	-21	-17%
O=C(c1ccco1)N1CCC2(CC1)CN(c1ccccc1)C2	.	.	.	.	-27%
O=C(Cn1c(=O)n(-c2ccccc2)c(=O)c2ccc(C(=O)NCc3ccc4c(c3)OCO4)cc21)Nc1ccc(Br)cc1F	-25%	.	-17%	-4	-3%
CCc1cccc(CC)c1NC(=O)CSc1nc2ccc(N3C(=O)C4C5C=CC(C5)C4C3=O)cc2s1 (configuration not stated)	?	11µM*	?	?	?
COc1ccc(C2/C=C\CN(C(=O)CC(C)C)CC(=O)N2Cc2ccc(F)cc2)cc1 (configuration not stated)	-10%	16%	-20%	4	21%
C/C(=N/NC(=O)c1ccc(C(C)(C)C)cc1)c1ccccn1	?	3.5µM*	2.8µM*	-98*	-10%
CCOc1ccc(C(=O)Nc2ccc(C(=O)OCc3cc(=O)n4c(C)csc4n3)cc2)cc1	-14%	.	-4%	?	-19%
Cc1ccc(/C=C2\SC(=S)N(CCCC(=O)N3CCOCC3)C2=O)cc1	3%	2%	-6%	?	-7%
